# Source: PubChem BioAssay (NCI)
# The panel holds about 83,000 compounds, 20% with a hit somewhere; the sample as a whole holds those more often.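 The test compound was applied at a single concentration to cells in 96-well plates for 48 hours, and percent growth was recorded.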 Unmarked numbers belong to inactive results. Activity calls are given as the source filed them. The calls were made as follows: active = growth percent below 10; inactive = the rest.
# Columns and labels:
# Assay in all cases: NCI-60 one-dose screen, 48 h (100 = growth as untreated, 0 = no growth, -100 = all killed)
# Conditions in all cases: 10 µM unless noted
# NCI/ADR-RES ovarian = system: NCI/ADR-RES ovarian
# T-47D breast = system: T-47D breast
# BT-549 breast = system: BT-549 breast
# MDA-MB-435 melanoma = system: MDA-MB-435 melanoma
# SW-620 colon = system: SW-620 colon
# HCT-116 colon = system: HCT-116 colon
# HCC-2998 colon = system: HCC-2998 colon
# KM12 colon = system: KM12 colon
# MCF7 breast = system: MCF7 breast
Compound,growth (NCI/ADR-RES ovarian),growth (T-47D breast),growth (BT-549 breast),growth (MDA-MB-435 melanoma),growth (SW-620 colon),growth (HCT-116 colon),growth (HCC-2998 colon),growth (KM12 colon),growth (MCF7 breast)
CCOC(=O)N[C@H]1CCc2c(Br)c(OC)c(OC)c(OC)c2-c2ccc(SC)c(=O)cc21,11.8%,42.6%,3.55% (active),-54.2% (active),16.7%,-5.72% (active),14.6%,-8.71% (active),–
COc1ccc(C2=N[C@@H](Cc3ccccc3)C(=O)Nc3ccsc32)cc1,28.4%,61.1%,51.7%,-15.7% (active),37.6%,27.5%,81.5%,39.1%,–
COC(=O)[C@@H](C)C[C@H](Cc1ccccc1)NC(=O)c1csc([C@@H](C[C@H](C(C)C)N(C)C(=O)[C@@H](NC(=O)[C@H]2CCCCN2C)C(C(F)(F)F)C(F)(F)F)OC(C)=O)n1,23.8%,59.7%,-21.6% (active),-46.1% (active),23.1%,-10.3% (active),19.9%,7.94% (active),–
COc1ccc(/C=C\c2cc(OC)c(OC)c(OC)c2)cc1NS(=O)(=O)c1ccc(Cl)cc1,35.2%,59.9%,83.5%,3.63% (active),73.6%,61.8%,74.8%,50.4%,–
COP(=O)(OC)C(O)c1ccc(Cl)cc1 (stereo not given),96.9%,114%,94.1%,100%,101%,–,98.9%,90%,–
O=C(CC1(O)C(=O)N(Cc2ccccc2)c2ccc(F)cc21)c1ccc(C(=O)NCC2CCC3(CC2)OOC2(CCCCC2)OO3)cc1 (stereo not given),-48.6% (active),-53.9% (active),-19.7% (active),-80.7% (active),-62.3% (active),4.47% (active),44.9%,-68.1% (active),–
CCC(CC)CC1(C)CC2(C)CCOC2OO1 (stereo not given),104%,97.8%,112%,109%,104%,–,93.4%,111%,–
C[C@@H]1O[C@@H](O[C@H]2C[C@@H](O)[C@]3(CO)C4C(CC[C@]3(O)C2)[C@@]2(O)CC[C@H](C3=CC(=O)OC3)[C@@]2(C)C[C@H]4O)[C@H](O)[C@H](O)[C@H]1O (stereo not given in full),-61.5% (active),-34.9% (active),-91% (active),-80.5% (active),-76.9% (active),-94.5% (active),-89.4% (active),-89.1% (active),–
CC1=C(CCCNS(C)(=O)=O)C2=C(C)C3(CC3)[C@@](C)(O)C(=O)C2=C1,-5.49% (active),-11.2% (active),-31% (active),11.7%,83.3%,1.02% (active),-43.3% (active),62.4%,–
CC(=O)O[C@H](C[C@H](C(C)C)N(C)C(=O)[C@@H](NC(=O)[C@H]1CCCCN1C)C(C)C)c1nc(C(=O)N[C@@H](Cc2ccccc2)C[C@H](C)C(=O)O)c(C)s1,1.59% (active),45.7%,-8.43% (active),-27% (active),25.5%,–,14%,15.6%,–
CCCC[C@H](NC(=O)[C@H]1CCCCN1C)C(=O)N(C)[C@H](C[C@@H](OC(C)=O)c1nc(C(=O)N[C@@H](Cc2ccccc2)C[C@H](C)C(=O)OCC)cs1)C(C)C,4.37% (active),38.6%,-25.6% (active),-6.84% (active),24.6%,–,14.5%,13.1%,–
COC(=O)[C@@H](C)C[C@H](Cc1ccccc1)NC(=O)c1csc([C@@H](C[C@H](C(C)C)N(C)C(=O)[C@H](C)NC(=O)[C@H]2CCCCN2C)OC(C)=O)n1,87.6%,41.9%,47.6%,-33% (active),18.4%,–,33.8%,22.4%,–
COC(=O)[C@@H](C)C[C@H](Cc1ccccc1)NC(=O)c1nc([C@@H](C[C@H](C(C)C)N(C)C(=O)[C@@H](NC(=O)[C@H]2CCCN2C)C(C)C)OC(C)=O)sc1C,4.35% (active),43.2%,-12.7% (active),-18.4% (active),20.1%,–,13.5%,11.9%,–
Nc1nc([Se])c2ncn(C3OC(CO)C(O)C3O)c2n1 (stereo not given),41.5%,93.5%,69.7%,74.3%,82.1%,28.1%,88.7%,82.5%,–
COc1cccc2c1c(C(=O)C(=O)Nc1cc(C)no1)cn2Cc1ccc(F)cc1,-0.189% (active),68%,25.5%,-34.4% (active),15.5%,–,58.4%,16.4%,–
COc1ccc2nc(NC(=O)COc3cc(/C=C\c4cc(OC)c(OC)c(OC)c4)ccc3OC)sc2c1,-5.38% (active),19.9%,55.4%,-45.1% (active),25.5%,12.6%,45.5%,16.8%,–
O=C(Nc1ccc(O)cc1)C(Cl)(Cl)Cl,99.4%,89.5%,91.2%,103%,110%,103%,–,103%,–
COc1ccc(-n2c(C)nc3cc(OC)c(OC)cc3c2=O)cc1OC,102%,91.4%,102%,104%,105%,–,109%,104%,–
O=C([O][Hg][CH2]C1OCCOC1[CH2][Hg][O]C(=O)c1ccccc1)c1ccccc1 (stereo not given),28.7%,-64.1% (active),75.5%,93.6%,-82.4% (active),-95.2% (active),108%,107%,–
O=C(c1cccc(O)c1O)c1cn(Cc2ccc(F)cc2)c2cccc(O)c12,19.3%,34.5%,41.4%,14.2%,37.1%,30.7%,35.6%,44.1%,–
Cc1cccc(N2CCN(C(C)C#N)CC2)c1 (stereo not given),96.9%,98.4%,92.4%,98.4%,–,108%,96.9%,108%,99.3%
COC(=O)[C@@H](C)C[C@H](Cc1ccccc1)NC(=O)c1nc([C@@H](C[C@H](C(C)C)N(C)C(=O)[C@@H](NC(=O)[C@H]2CCCCN2C)C(C)C)OC(C)=O)sc1C(C)C,8.7% (active),53.1%,-35.6% (active),-46.8% (active),–,-5.54% (active),3.15% (active),1.85% (active),18.3%
O=C1C(Cl)=C(N2CCOCC2)C(=O)c2ccccc21,90.9%,-23% (active),106%,67%,–,–,108%,102%,93.4%
CCCCN1CCCC[C@@H]1C(=O)N[C@H](C(=O)N(C)[C@H](C[C@@H](OC(C)=O)c1nc(C(=O)NC2CCC(C(=O)OC)CC2)cs1)C(C)C)C(C)C (stereo not given in full),41.2%,27.4%,40.1%,-43.9% (active),–,14%,67.6%,24.6%,24.6%
CN[C@]1(c2ccccc2Cl)CCCC[C@H]1NCCCN1CCN(C)CC1,101%,103%,102%,103%,–,97.8%,99.5%,101%,102%
COc1ccc(N(CC(=O)NCCC[Te]c2ccccc2)C(=O)CCSC2=C(C)C(=O)c3ccccc3C2=O)cc1,-36.3% (active),-57.7% (active),-18.2% (active),11.9%,–,-65.1% (active),-35.4% (active),-17.3% (active),-22.3% (active)
Nc1ccc2c(c1)oc1ccccc12,95.1%,97%,97.9%,94.7%,–,99.8%,97.6%,106%,83.2%
COC(=O)[C@@H](C)C[C@H](Cc1ccccc1)NC(=O)c1csc([C@@H](C[C@H](C(C)C)N(C)C(=O)C2(NC(=O)[C@H]3CCCCN3C)CCC2)OC(C)=O)n1,46.5%,50.1%,11.6%,-25.3% (active),–,3.39% (active),12.4%,5.71% (active),21.9%
CC(=O)C(c1c(O)c2ccccc2oc1=O)c1cc(=O)oc2c1ccc1ccccc12 (stereo not given),99.6%,84.3%,87.9%,103%,–,92.3%,104%,109%,91.3%
O=[N+]([O-])c1cnc[nH]1,104%,117%,112%,105%,–,106%,102%,107%,94.8%
